# Abeta yeast res: compounds reversing amyloid beta toxicity in yeast; Potency, µM (doses to about 46.1 µM), actives largely listed as activators; yeast expressing A-beta42, growth rescue, OD600, 48 h; response scale: 0% DMSO, 100% iron-clioquinol control; 0.063% of 410,000 active; AID 1347071; also: nearly all actives have a fitted effect of over 55% in size
#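 Yeast A-beta toxicity model in growth medium with pinned compounds, 48 h at 30 C; growth read as absorbance at 600 nm. Normalized to FeCl3/clioquinol equimolar mix (positive) and DMSO (negative).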
# TDP43 rescue: rescues yeast growth from TDP-43 toxicity; Potency, µM (highest dose often 46.1 µM), inactives show at the top dose growth rescue (activation), most hits filed as activators; 1.8% of 410,000 active; AID 652104; TDP-43 expressing yeast growth rescue, BacTiter-Glo, 24 h; also: % of control where 0% means no effect; nearly all actives have a fitted effect of over 50% in size
#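 Luminescence from BacTiter-Glo reports growth of TDP-43-expressing yeast after 24 hr at 30 deg C with compound. Cells were raffinose-pregrown to mid-log, then seeded in galactose medium at OD600=0.02.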
# aSyn yeast inh: rescues yeast growth from alpha-synuclein toxicity; AID 652106; 0.14% of 370,000 active; Yeast expressing alpha-synuclein, growth rescue, BacTiter-Glo, 24 h; Potency, µM (doses to about 46.1 µM), for the others: top-dose growth rescue (activation), hits mostly activators; also: % of control where 0% means no effect; nearly all actives have a fitted effect of over 65% in size
#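 Rescue of yeast growth: cells expressing toxic alpha-synuclein, induced in galactose at OD600 0.02, incubated with compound 24 h at 30 C. ATP luminescence quantified growth; inhibitors of toxicity appear as activators.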
# FUS suppressor: suppressors of FUS proteinopathy in yeast. AID 1347120. 0.24% of 390,000 active. Potency, µM (top dose mostly 76.6 µM), hits mostly activators. S. cerevisiae FUS-expressing, growth rescue, OD600, 24 h;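 also: plate controls were DMSO vehicle for no effect and reference control for full effect; nearly all actives have a fitted effect of over 55% in size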
#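 Restored growth of FUS-toxic S. cerevisiae, read as 600 nm absorbance after 24 h at 30C in galactose medium (starting OD 0.005). Controls CP55940 and DMSO.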
# * marks the source's active call; other numbers are inactive results; i = inactive; ? = inconclusive; nt = no result shown. Only some compounds are listed: those with a hit (about 2.1% of all), similar ones and a draw of the others. Calls follow the shape of the dose curve; as a rule, active = well fitted curve in the direction sought with a large enough effect; inconclusive = small, poorly fitted or top-dose-only effect, or another doubt; inactive = no such curve, though single readings can be large; an effect the other way counts as inactive or inconclusive. Potency is read from the fitted curve at half-maximal effect.
SMILES,Abeta yeast res,TDP43 rescue,aSyn yeast inh,FUS suppressor
C=C1C=C(C(F)F)n2ncc(C(=O)NCc3ccccc3F)c2N1,nt,nt,0%,nt
COC(=O)C1=C(c2ccc(Cl)c(C(F)(F)F)c2)C[C@@H]2CC[C@H]1N2C(=O)NCCOc1ccc(OC)cc1,i,11µM*,?,?
CSCCC(c1nnnn1-c1ccc2c(c1)OCCO2)N1CCC(n2c(=O)[nH]c3ccccc32)CC1 (configuration not stated),i,12%,1%,25µM*
O=C(Nc1ccc2c(c1)OCCO2)c1cccn(Cc2ccccc2)c1=O,i,20µM*,nt,i
NC(CCc1ccccc1)c1csc(NC(=O)Nc2ccccc2Oc2ccccc2)n1 (configuration not stated),i,9%,-49%,?
Cn1ncc2c(NCc3ccc(Cl)cc3)ncnc21,i,?,nt,i
ClCCN(CCCl)c1ccc(/C=C/c2ccnc3ccccc23)cc1,nt,nt,-41%,nt
CCC12CN3CC(CC)(CN(C1)C3c1cccnc1)C2=O (configuration not stated),i,6%,2%,i
CC1(C)N([O])C(c2ccc(C(=O)O)cc2)=[N+]([O-])C1(C)C,nt,nt,-5%,nt
CSc1ccc(C(c2c(O)c3ccccc3oc2=O)c2c(C)n(C)n(-c3ccccc3)c2=O)cc1 (configuration not stated),i,-17%,12%,?
Cc1ccccc1-c1ccc2c(c1)C1c3c(-c4ccccc4)nnn3-c3ccccc3C(=O)N1CC2 (configuration not stated),i,?,2%,?
Cc1ccccc1-n1nc(C)c2c1NC(=O)CSC2c1ccccc1C(F)(F)F (configuration not stated),i,35µM*,nt,i
Cc1cccc(NC(=O)c2cc3c(=O)n4ccccc4nc3n2C)c1C,i,?,nt,i
COc1ccccc1C(=O)Nc1ccc2c(c1)CC1(C(=O)N(C)C(=O)N(C)C1=O)C1CCCN21 (configuration not stated),i,-9%,-2%,40µM*
Cn1cnc([N+](=O)[O-])c1Sc1ccc([N+](=O)[O-])cc1,i,20µM*,-18%,i
N#Cc1ccc(C(=O)N2CCN(c3nc4ccc(F)cc4s3)CC2)cc1,i,?,nt,i
O=C1NCCOC(=O)[C@@H](Cc2ccc(F)cc2)CC/C=C/C[C@@H]1CC(=O)N(CCO)Cc1ccccc1,i,22%,1%,?
S=C(NCCc1ccccc1)N1Cc2cc(N3CCCCC3)ccc2-n2nncc2C1,i,35µM*,12%,?
Cc1ccc([C@H]2C[C@@H](O)[C@H](n3cc(COC(=O)c4ccccc4)nn3)CN2CC2CCCCC2)cc1,i,?,7%,i
COc1ccc(S(=O)(=O)N(C)C[C@H]2OCCCC[C@H](C)Oc3ccc(N(C)C)cc3C(=O)N([C@H](C)CO)C[C@@H]2C)cc1,i,9%,?,i
O=C(NC1CCCCC1)N1Cc2cc(-c3ccccc3)ccc2-n2nncc2C1,i,20µM*,10%,i
S=C(NCCc1ccccc1)N1Cc2ccccc2-n2nncc2C1,i,22µM*,0%,i
CC(C)(O)[C@@H]1C2OC(=O)[C@@H]1[C@]1(O)C[C@H]3O[C@]34C(=O)O[C@H]2[C@]14C (tested in a mixture with another compound),nt,nt,3%,nt
CC(=O)c1c(O)cc2c3c1OC(C)(C)C1CCC(C)(CC31)O2 (configuration not stated),i,?,-11%,i
COC(=O)c1ccc(COC(=O)c2nn(C)c(=O)c3ccccc23)cc1,i,0%,?,i
SMILES,Abeta yeast res,TDP43 rescue,aSyn yeast inh,FUS suppressor
CCCCn1nnnc1C(c1cccc2ccccc12)N1CCC2(CC1)C(=O)NCN2c1ccccc1 (configuration not stated),i,-9%,12%,10µM*
COc1ccc(Cl)cc1NC(=O)CCn1c(=O)oc2ccccc21,i,13µM*,8%,i
c1cc2c(cc1[C@H]1OCC3C1CO[C@@H]3c1ccc3c(c1)OCO3)OCO2 (some centres not stated),i,11µM*,6%,?
Cc1oc(-c2ccccc2Cl)nc1CN1C(=O)CN=C(c2ccccc2)c2ccccc21,i,35µM*,-31%,i
CCC(C)NC(=O)c1c(N)n(CCCOC)c2nc3ccccc3nc12 (configuration not stated),i,25µM*,11%,i
CC(C(=O)c1ccc(Cl)cc1Cl)n1cncn1 (configuration not stated),i,15%,15%,i

# From PubChem BioAssay
